Laboratory results taken from the supplement of paper PMC3334620.
The full ranking holds about 33,000 sequences; the median of “E-score (-0.5 to 0.5)” is about -0.012, and the highest 2% start at about 0.29. The full list was thinned out, with the highest values kept by preference.

What follows are sequences tested against T1, Ybr033w (UniProt P38073) (assay: PBM E-score (8-mer binding enrichment) (E-score (-0.5 to 0.5)); higher = stronger / more preferred TF binding). Conditions: protein concentration: 200 nM; construct: GST-full length.
T1 sequence: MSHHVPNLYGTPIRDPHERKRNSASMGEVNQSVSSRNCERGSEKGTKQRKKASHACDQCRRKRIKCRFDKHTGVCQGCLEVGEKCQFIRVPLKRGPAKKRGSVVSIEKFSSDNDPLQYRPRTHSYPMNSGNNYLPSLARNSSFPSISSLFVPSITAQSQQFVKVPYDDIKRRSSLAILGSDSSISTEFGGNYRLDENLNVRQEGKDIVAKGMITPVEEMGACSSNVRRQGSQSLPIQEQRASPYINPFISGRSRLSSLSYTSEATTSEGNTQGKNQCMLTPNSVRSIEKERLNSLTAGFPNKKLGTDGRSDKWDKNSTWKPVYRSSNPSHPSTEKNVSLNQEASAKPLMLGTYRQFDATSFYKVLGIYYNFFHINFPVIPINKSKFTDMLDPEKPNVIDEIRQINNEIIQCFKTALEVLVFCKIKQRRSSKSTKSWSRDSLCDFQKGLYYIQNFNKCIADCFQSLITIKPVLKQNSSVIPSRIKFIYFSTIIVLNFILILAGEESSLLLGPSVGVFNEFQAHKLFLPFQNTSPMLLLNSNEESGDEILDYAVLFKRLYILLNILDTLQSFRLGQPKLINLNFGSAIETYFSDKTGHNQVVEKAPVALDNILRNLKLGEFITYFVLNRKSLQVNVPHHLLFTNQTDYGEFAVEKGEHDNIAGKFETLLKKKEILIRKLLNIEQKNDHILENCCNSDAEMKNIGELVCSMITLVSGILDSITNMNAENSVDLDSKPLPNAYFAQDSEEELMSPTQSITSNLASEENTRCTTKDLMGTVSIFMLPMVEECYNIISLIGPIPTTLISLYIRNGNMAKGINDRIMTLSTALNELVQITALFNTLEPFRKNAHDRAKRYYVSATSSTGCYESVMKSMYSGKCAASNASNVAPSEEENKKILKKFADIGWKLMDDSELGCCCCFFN
Method in brief: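 Masliner-normalised scans of fluorescent anti-GST signal were the basis for scoring. That signal came from GST-tagged yeast transcription factors applied at about 100-200 nM to double-stranded universal all-10-mer Agilent arrays on fresh or once-stripped slides. Each ungapped eight-base word, pooled with its reverse complement, received an E-score from the Universal PBM Analysis Suite.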

Row | Sequence | PBM E-score
1 | TAAGATAA | -0.0896
2 | AAAAACCT | 0.307
3 | GAGGAACA | 0.171
4 | GCACTTCA | 0.0397
5 | TAGATTGA | 0.233
6 | GATATTGA | 0.177
7 | GATAATTA | 0.361
8 | AGATAATC | 0.306
9 | CTATTTTA | 0.252
10 | ACTTAATC | 0.275
11 | AATATTTG | 0.232
12 | TTATATAA | 0.411
13 | AATTTACA | 0.134
14 | ACGGTAGC | -0.123
15 | TCCCACGA | 0.0793
16 | CTGCACAG | -0.0409
17 | AGTTATTC | 0.345
18 | AATTTATG | 0.317
19 | AATATACA | 0.316
20 | GTGATAAA | 0.102
21 | AATGCAAA | 0.274
22 | ACCATCAT | 0.0599
23 | ATATTACG | 0.333
24 | AGAATTCC | 0.0767
25 | GATTATCC | 0.396
26 | CCTGCCCG | -0.354

Row | Sequence | PBM E-score
27 | AGCAAAAT | 0.2
28 | ACGCGACC | -0.208
29 | CAAATACC | 0.112
30 | CCGGGTCG | -0.279
31 | CGAAATAA | 0.264
32 | AAATTACT | 0.333
33 | GTTAGTTA | 0.262
34 | AACAAATT | 0.374
35 | CTTTAATA | 0.227
36 | ATTCCCCA | -0.0626
37 | AATGCCAA | 0.112
38 | AAGATATC | 0.117
39 | CATATTAC | 0.17
40 | ACCAGAGA | 0.0781
41 | TAAAATCA | 0.274
42 | CTGGGAAA | 0.135
43 | CCTGAATA | 0.186
44 | GTAATAGA | 0.17
45 | GTAGGACA | 0.012
46 | ATCTAGAA | 0.214
47 | CCACAAAC | 0.077
48 | TGGAAACA | -0.0929
49 | CGGAAATC | 0.067
50 | ATAGTAAT | 0.346
51 | GCGAGACA | -0.0827
52 | CTTTCTCC | -0.103

Row | Sequence | PBM E-score
53 | AAAGGAAC | 0.163
54 | ACTAAATA | 0.322
55 | AATAACCG | -0.0165
56 | ATTTATCG | 0.0834
57 | GGAAATGA | 0.133
58 | AACTATAC | 0.151
59 | ACCGCACT | -0.0787
60 | CCTAAAAG | -0.226
61 | AATTGTCC | 0.163
62 | ACATTATC | 0.219
63 | AAATAAGA | 0.16
64 | GCGGATTA | 0.285
65 | AGCAGTGG | 0.0536
66 | AAATGTTC | 0.346
67 | GAATTATC | 0.305
68 | GATAAACC | 0.236
69 | TATTTAAA | 0.301
70 | AGTTTTTC | 0.295
71 | ACGGGAGT | 0.0679
72 | CCGGAAAA | 0.44
73 | ACTGTGCA | 0.031
74 | GGAATATA | 0.291
75 | CCTTGTTC | -0.124
76 | ATTAATGG | 0.289
77 | GGAGAGAC | -0.0678
78 | AAGGGGCT | -0.163

Row | Sequence | PBM E-score
79 | TGTTATAA | 0.19
80 | AGATTCTG | -0.0373
81 | GTAAAATA | 0.269
82 | CCAAAGAG | -0.0366
83 | AATGTTCA | 0.0556
84 | TGGAATAA | 0.417
85 | AATTCCGG | 0.154
86 | GCTTAATA | 0.0557
87 | ATTATACA | 0.222
88 | GAGCCCAC | -0.27
89 | AATTATAC | 0.284
90 | CAGCCTAG | 0.0256
91 | AACCCTAG | -0.0236
92 | AAATATTG | 0.274
93 | AAAGATAC | 0.12
94 | GCGTGAAA | 0.0243
95 | AATGCGAT | -0.0207
96 | AATTATCG | 0.308
97 | CGTTATGC | 0.0079
98 | CTTTAATC | 0.145
99 | CGTCCACG | -0.133
100 | ATAATAAT | 0.305
101 | AGTTGCGG | 0.0698
102 | AATTTCCT | 0.273
103 | CCGATTTA | 0.183
104 | GTTTTCAA | 0.146

Row | Sequence | PBM E-score
105 | ATAACAAA | 0.29
106 | ATTAAAAC | 0.272
107 | CATTATCA | 0.138
108 | CCAGGAAC | -0.103
109 | CTTAGAAA | 0.138
110 | CATACCCG | -0.165
111 | GTCCAGAC | -0.308
112 | ACATCAGG | 0.038
113 | TATTCTGA | 0.0151
114 | GTCGCATA | 0.214
115 | CTACAAAG | 0.0965
116 | AAGGGCAG | -0.151
117 | AGTTGTTG | 0.123
118 | GACGAGTA | 0.0188
119 | CCGACCAA | -0.0529
120 | AAAGGAAT | 0.0153
121 | AATTCCGT | 0.312
122 | GATATATA | 0.289
123 | ACTTGGAC | 0.127
124 | ACCACGAG | 0.0793
125 | CATGCGAG | -0.217
126 | GAATATCC | 0.227
127 | TACAATCA | 0.171
128 | CTCTATTA | 0.152
129 | ATCGTTTA | 0.307
130 | ACGAATAC | 0.0881

Row | Sequence | PBM E-score
131 | ATTTTTTC | 0.316
132 | CGTATTTC | 0.0631
133 | AGTCCAAC | -0.12
134 | GCATCACA | 0.215
135 | ATAATCGG | 0.162
136 | ATAATTTG | 0.35
137 | AGCCTCTA | -0.114
138 | CGCAGGGA | -0.202
139 | CGTGGGCC | -0.155
140 | GACCTATC | -0.0417
141 | GAAATAAC | 0.159
142 | TATAAAAA | 0.253
143 | ACGATTTA | 0.36
144 | AGGCAGTG | -0.0313
145 | AATTTAAC | 0.245
146 | GATCAAGA | 0.0926
147 | ACATAATA | 0.247
148 | GTCCGGAA | 0.19
149 | TATTAAAA | 0.312
150 | ATTTCCGC | 0.15
151 | GGAAGAAA | 0.34
152 | ATTTCCTA | 0.101
153 | ACTATCCG | 0.16
154 | ACGCGCGC | -0.0247
155 | CAAATCCA | 0.0838
156 | AATAAATC | 0.263

Row | Sequence | PBM E-score
157 | AACGACTC | -0.219
158 | CCGTCGAG | 0.102
159 | CTGTTCCA | 0.0353
160 | ACTAGATC | -0.0476
161 | AACTCTCT | 0.0664
162 | AGTTGGAT | 0.288
163 | GTAATCTA | 0.207
164 | CTTAGCTC | -0.12
165 | AAGAATAG | 0.204
166 | AAAAGCCA | 0.3
167 | ACAAGAAA | 0.206
168 | CTTTTTCC | 0.361
169 | AAATGATT | 0.273
170 | AATATCAG | 0.299
171 | AAAAAATC | 0.248
172 | GACCTATA | 0.189
173 | ACTATTAG | 0.111
174 | ATGCCATG | -0.0545
175 | GGTTGCAC | -0.131
176 | GACATATA | 0.185
